Hits are enriched below; roughly 7.4% of the tested compounds scored in any of these assays.
DAT uptake mod – human DAT dopamine uptake with cocaine, either direction. B-score at 10 µM. 1.3% of 110,000 active. LLC-PK1 hDAT cells, [14C]-dopamine uptake with cocaine IC80; actives deviate in either direction;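 active = Z score or B-score, a plate-position-corrected score, falls beyond the plate's 99.7% confidence bounds, in either direction; inactive = both scores lie inside the 99.7% bounds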;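 also: scored against the spread of the other compound wells on the same plate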
M1 antagonist – antagonists of rat M1 muscarinic receptor | B-score at 10 µM | 3.4% of 64,000 active | CHO-M1 cells, Fluo-4 calcium, ACh EC80 antagonist mode; active compounds read low | AID 628 | P08482;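 active = calcium fluorescence response, raw or row-and-column corrected B-score, differing from the plate sample mean either way at a set confidence level, mostly lower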
FXIIa inh mix – blocks human factor XIIa in pooled compound mixtures; 0.2% of 62,000 active; purified FXIIa, fluorogenic substrate; P00748; inhibition, % at 5 µM;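 also: 0% = enzyme without compound and 100% = no enzyme blank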
D1 mod – allosterically modulates the human D1 dopamine receptor; P21728; B-score at 10 µM; HEK293 D1, CRE-luciferase, dopamine EC30 potentiation; actives deviate in either direction; 5.9% of 58,000 active;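 active = luminescence count or its row- and column-corrected plate score outside the 99.7% band of the plate's sample wells, on either side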
Target sequence (P21728 whole entry, looked up): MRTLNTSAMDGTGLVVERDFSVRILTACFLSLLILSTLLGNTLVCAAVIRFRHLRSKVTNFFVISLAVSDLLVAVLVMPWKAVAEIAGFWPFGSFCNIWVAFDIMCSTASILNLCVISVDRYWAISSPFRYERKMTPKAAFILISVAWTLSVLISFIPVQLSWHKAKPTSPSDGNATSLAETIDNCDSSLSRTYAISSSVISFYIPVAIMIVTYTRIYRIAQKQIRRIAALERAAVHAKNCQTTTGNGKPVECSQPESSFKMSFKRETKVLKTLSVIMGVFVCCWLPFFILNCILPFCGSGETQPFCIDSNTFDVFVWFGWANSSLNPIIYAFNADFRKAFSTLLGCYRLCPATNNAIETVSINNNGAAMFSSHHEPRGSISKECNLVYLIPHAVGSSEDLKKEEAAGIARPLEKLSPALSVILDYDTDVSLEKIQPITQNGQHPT
FXIa inh mix – inhibitors of human coagulation factor XIa, pooled mixtures; purified FXIa, fluorogenic substrate; inhibition, % at 5 µM; 0.19% of 62,000 active; AID 680;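 also: each value is inhibition by a whole ten-compound pool holding the compound; 0% = enzyme with no mixture and 100% = wells lacking enzyme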
M1 ag – activates the M1 muscarinic receptor | 3% of 64,000 active | AID 626 | B-score at 10 µM | CHO-M1 cells, Fluo-4 calcium fluorescence, agonist mode; active compounds read high;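 active = fluorescence rise, raw or as B-score row- and column-corrected plate score, outside the 99.7% band of its plate's samples, either direction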
M1 antag confirm – confirmation of rat M1 muscarinic receptor antagonists; shares compounds with M1 antagonist; CHO-M1 cells, Fluo-4 calcium, ACh EC80 antagonism; active compounds read low; 43% of 1,700 active; AID 677; calcium response (max-min fluorescence) at 10 µM;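 active = calcium response below the same-plate mean of wells given acetylcholine alone at its 80%-effect dose, minus 3 SD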;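 also: raw fluorescence intensity difference in arbitrary instrument units and not normalized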
mGluR4 antag – mGluR4 (human) activity, M1 antagonist secondary assay; shares compounds with M1 antagonist; CHO-mGluR4 calcium flux, Fluo-4 fluorescence, glutamate EC80; active compounds read low; fluorescence response (max-min) at 10 µM; 0.9% of 1,700 active;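 active = fluorescence response below the plate's average for near-maximal glutamate wells, less 3 SD of those wells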;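 also: raw unnormalized fluorescence span taken in the window right after glutamate addition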
Active calls of the source: *; x = no result shown. Rule as the data show it, unless noted: active = inhibition above about 20% (passing the limit was not always enough); inactive = the rest.

SMILES | DAT uptake mod | M1 antagonist | FXIIa inh mix | D1 mod | FXIa inh mix | M1 ag | M1 antag confirm | mGluR4 antag
Cc1ccc2c(CC(=O)Nc3ccc(N4CCN(C)CC4)cc3C)coc2c1 | 0.43 | -3.2* | 7 | -4.7* | 3 | -1.4 | 334* | 247
COCCNC(=O)CSCc1c(F)cccc1Cl | 0.037 | -0.032 | 3 | 0.62 | 2 | 0.44 | x | x
COc1ccc(S(=O)(=O)N2CCCC2C(=O)Nc2nnc(-c3cccnc3)s2)cc1 (configuration not stated) | 0.21 | -1.9* | 8 | 0.97 | 6 | -0.56 | 583 | 270
COc1cc(CO)cc(Br)c1OCC(=O)N1CCCCC1 | -0.19 | 0.012 | 19 | x | 1 | -0.22 | x | x
Cc1nn(S(=O)(=O)c2cccs2)c(C)c1Sc1ccccc1 | 0.14 | x | x | x | x | x | x | x
CCOC(=O)Cc1csc(NC(=O)c2ccc(S(=O)(=O)N3CCCCC3)cc2)n1 | -0.0068 | x | 7 | x | 12 | x | x | x
C1CCN=C(Nc2nc3c(s2)CCCC3)CC1 | 0.86 | -6.4* | 2 | -1.1 | -27 | 0.86 | 468* | 207
C=CCn1c(=O)c(C(=O)Nc2ccccc2C(=O)OCC)c(O)c2ccccc21 | 0.69 | -2.5* | -22 | -0.25 | 5 | -0.16 | 623 | 247
O=C1C(c2ccc(F)cc2)N(Cc2ccc3c(c2)OCO3)C(=O)CN1C1CCCCCC1 (configuration not stated) | 1.2 | x | x | x | x | x | x | x
CCN(CC)CCCN1C(=O)C(O)=C(C(=O)c2sc(C)nc2C)C1c1ccco1 (configuration not stated) | -0.82 | -0.86 | 10 | 0.88 | 1 | 0.43 | x | x
O=C1CC(=O)N(Cc2ccco2)C(=S)N1 | -1.3 | x | x | x | x | x | x | x
COC/C=C/C1=CC2=CC(=O)C(C)(OC(=O)c3ccco3)C(=O)C2=CO1 (configuration not stated) | -0.57 | x | x | x | x | x | x | x
Cc1ccccc1N1CCN(S(=O)(=O)c2ccc3oc(=O)ccc3c2)CC1 | -0.088 | -3.3* | 3 | -0.66 | 1 | 0.14 | 557 | 233
Cc1ccc(CS(=O)(=O)CCC(=O)NCc2ccccn2)cc1 | -0.8 | -0.056 | 3 | -0.5 | 7 | -0.24 | x | x
O=C1CC(C(=O)Nc2ccc(C(=O)N3CCOCC3)cc2)C2(CCCCC2)O1 (configuration not stated) | -1.7 | -0.36 | 0 | -0.11 | 3 | -1.6 | x | x
Cc1ccc(-n2c(SCC(N)=O)nnc2-c2ccccn2)cc1C | -0.53 | 0.21 | 4 | 1.6 | 13 | -0.58 | x | x
O=C(COc1ccccc1)N1CCN(C(=O)c2cccc(F)c2)CC1 | -1.3 | -0.056 | 2 | -0.032 | -8 | -0.048 | x | x
CCCCOC(=O)Nc1cccc(C(C)=O)c1 | -0.22 | -4.8* | -17 | 0.34 | 0 | 0.3 | 625 | 269
CC(C)CCNC(=O)C(C)N(Cc1ccc(F)cc1)C(=O)c1ccc(CN2CCCCC2)o1 (configuration not stated) | 0.81 | -3.2* | 1 | 0.0027 | 1 | -0.14 | 595 | 219
CC(C)(C)n1nnnc1C(c1ccc(C(F)(F)F)cc1)N(Cc1ccc(F)cc1)Cc1ccco1 (configuration not stated) | -1.4 | x | x | x | x | x | x | x
Cn1c(=O)cc(SCC(=O)N2CCN(C3CCCCC3)CC2)c2ccccc21 | x | -2.8* | 5 | -0.52 | 0 | 1.2 | 249* | 222
CCOC(=O)N1CCC(NC(=O)CN2C(=O)C(CC)Oc3ccc(C)cc32)CC1 (configuration not stated) | 0.32 | -5.7* | -17 | 1.1 | 8 | -0.43 | 665 | 204
COc1ccc(N2C(=O)C(Cl)=C(Nc3c(C)n(C)n(-c4ccccc4)c3=O)C2=O)cc1 | 0.2 | -3.8* | -4 | -0.084 | 3 | -0.0043 | 427* | 254
CCN(CC)C(=O)CSc1nnc(-c2cc3ccccc3cc2O)n1CC | 0.12 | -3.4* | 2 | -1.3 | 3 | -0.25 | 499 | 217
COc1ccccc1Cn1c(CCCO)nc2ccccc21 | -0.37 | -0.46 | 7 | 0.54 | -4 | -1.5 | x | x
SMILES | DAT uptake mod | M1 antagonist | FXIIa inh mix | D1 mod | FXIa inh mix | M1 ag | M1 antag confirm | mGluR4 antag
Cc1c(C(=O)N2CCN(CCc3ccccc3)CC2)oc2ccccc12 | 0.39 | -0.3 | 15 | -1.2 | 7 | -1.4 | x | x
COC(=O)c1ccc(Cl)c(NC(=O)CN2CCN(C)CC2)c1 | 0.55 | x | x | x | x | x | x | x
COc1cc(C(=O)N2CCCc3ccccc32)cc(OC)c1OC | -0.59 | x | x | x | x | x | x | x
O=C(O)c1ccc(NC(=O)C2CC=CCC2C(=O)O)cc1 (configuration not stated) | 1.2 | -7.2* | 0 | 0.049 | -1 | -0.07 | 644 | 244
COc1ccc(OC)c2sc(N3CCCCC3)nc12 | 0.89 | -4.2* | 0 | -1.2 | 5 | -0.33 | 386* | 252
Cc1ccc(CSc2nc3c(c(=O)[nH]c(=O)n3C)n2CCC(C)C)cc1 | -0.33 | 0.0082 | 6 | 4 | 4 | 0.043 | x | x
COc1ccc(C(=O)C(CN2CCCC2)c2ccccc2)cc1 (configuration not stated) | 0.022 | -7.4* | x | x | x | 0.00053 | 239* | 240
CN(C)c1nc2ccc(OCCN3CCCCC3)cc2s1 | 0.66 | -3* | 2 | -3.4* | 3 | -0.28 | 408* | 216
CCn1nnc(NC(=O)c2ccc(C(C)(C)C)cc2)n1 | 0.84 | 0.082 | 4 | x | 0 | -0.55 | x | x
O=c1c2ccccc2nnn1CSc1nnc(C2COc3ccccc3O2)n1-c1ccccc1 (configuration not stated) | 0.97 | -2.4* | 10 | 0.19 | -3 | 1.6 | 562 | 159*
CS(=O)(=O)Nc1ccc(Cc2ccc(NS(C)(=O)=O)cc2)cc1 | 0.52 | -3.2* | 4 | -1.3 | -1 | -0.065 | 552 | 230
O=C(COc1ccc(S(=O)(=O)NC2CCCCC2)cc1Cl)Nc1ccc2c(c1)OCO2 | 0.1 | x | x | x | x | x | x | x
Cc1c(N(C(=O)Nc2ccccc2)C2=NCC(C)S2)c(=O)n(-c2ccccc2)n1C (configuration not stated) | 2.6 | -4.4* | -20 | 0.022 | -21 | 0.66 | 604 | 242
CCN(CCNS(=O)(=O)c1ccc2[nH]c(=O)sc2c1)c1ccccc1 | -1.2 | -2.4* | -2 | -0.36 | -2 | -2.1 | 601 | 156*
COc1ccc(OCCSc2nnc(-c3ccoc3C)n2C)cc1 | 0.2 | 0.19 | 8 | -0.12 | 5 | 0.1 | x | x
O=c1c([N+](=O)[O-])c(NC2CCCCC2)c2ccccc2n1-c1ccccc1 | -0.11 | x | x | x | x | x | x | x
